Compounds with a hit are over-represented: about 3.5% of the library has one in this group of screens.
mHTT CaM bind: inhibitors of human mutant huntingtin-calmodulin interaction. P42858. AlphaScreen His-mHTT/GST-CaM binding, luminescence. inhibition, % at 15 µM. 190,000 tested, 3.6% active
Pf apPOL block: Pf-apPOL DNA polymerase inhibition; Recombinant Pf-apPOL, molecular beacon fluorescence, 1.5 h; inhibition, % at 10 µM; 210,000 tested, 0.25% active; AID 1794808
Hits are given with their value; ! = not confirmed by another sample. Cut-off read from the data, not from the text of the source: active = inhibition above about 50%; inactive = the rest.

Results for O=C(Cc1ccc(F)cc1)Nc1c2c(nn1-c1ccc(Cl)cc1)CS(=O)(=O)C2 ?
mHTT CaM bind: inactive; Pf apPOL block: inactive

Results for O=C(CSc1cn(Cc2ccc(F)cc2)c2ccccc12)N1CCCCCC1 ?
mHTT CaM bind: 70.0; Pf apPOL block: inactive

How did COC(=O)c1cnc2nc(C)ccc2c1Nc1ccccc1 do in these assays?
mHTT CaM bind: inactive; Pf apPOL block: inactive

How did Cc1cc2c(=O)n(CC(=O)Nc3cc(Cl)ccc3C)ccc2s1 do in these assays?
mHTT CaM bind: inactive; Pf apPOL block: inactive

How did O=[N+]([O-])c1cc(Br)c2nsnc2c1N1CCOCC1 do in these assays?
mHTT CaM bind: 67.0!; Pf apPOL block: inactive

What do the screens show for `COc1cccc(CNC(=O)c2cc(-c3cccnc3)nc3ccccc23)c1`?
mHTT CaM bind: inactive; Pf apPOL block: inactive

How did N=C1S/C(=C\c2ccccc2)C(=O)N1c1ccc(F)cc1 do in these assays?
mHTT CaM bind: inactive; Pf apPOL block: inactive

Results for O=C(CSc1ccc(F)cc1)NCC1CCN(C(=O)c2cc3ccccc3o2)CC1 ?
mHTT CaM bind: inactive; Pf apPOL block: inactive

What do the screens show for `CCN(CC)CCCNC(=O)CN1C(=O)/C(=C/c2ccc(Cl)cc2)Sc2ccccc21`?
mHTT CaM bind: inactive; Pf apPOL block: inactive

Results for CCN1CCN(C/C=C/c2ccc(N(C)C)cc2)CC1 ?
mHTT CaM bind: inactive; Pf apPOL block: inactive

How did Cc1cc2c(cc1C)NC(CC(=O)Nc1cccc(C(=O)O)c1)C(=O)N2 (configuration not stated) do in these assays?
mHTT CaM bind: inactive; Pf apPOL block: inactive

How did CC(C)c1nc(N2CCCC2=O)sc1C(=O)N1CCN(c2ccc(F)cc2)CC1 do in these assays?
mHTT CaM bind: inactive; Pf apPOL block: inactive

Results for O=C(CCN1C(=O)c2ccccc2C1=O)NC1CCCC1 ?
mHTT CaM bind: inactive; Pf apPOL block: inactive

What do the screens show for `CN(C)CCn1c2c(c3ccccc31)CCCn1nnnc1-2`?
mHTT CaM bind: 56.0; Pf apPOL block: inactive

Results for COc1ccc(C(=O)Nc2ccc3c(c2)Cc2ccccc2-3)cc1[N+](=O)[O-] ?
mHTT CaM bind: inactive; Pf apPOL block: inactive

Results for N#CCn1cccc1-c1nc(-c2cccnc2)no1 ?
mHTT CaM bind: inactive; Pf apPOL block: inactive

What do the screens show for `Cc1ccc(C(=O)CN2C(=C(O)c3ccccc3)C(=O)c3ccccc3S2(=O)=O)c(C)c1`?
mHTT CaM bind: 59.4; Pf apPOL block: inactive

What do the screens show for `CC(=O)c1c(C(C)=O)c(C)n(Cc2ccc(Cl)cc2)c1C`?
mHTT CaM bind: 52.7; Pf apPOL block: inactive

What do the screens show for `O=C(Nc1ccc2c(c1)OCCO2)c1ccc(Br)cc1`?
mHTT CaM bind: 96; Pf apPOL block: inactive

Results for Cc1ccccc1-n1nnnc1C(c1ccccc1)N(C)Cc1ccc(F)c(F)c1 (configuration not stated) ?
mHTT CaM bind: inactive; Pf apPOL block: inactive

How did Cc1ccc(C2CC(c3ccc(Br)cc3)=NN2C(=O)CCC(=O)O)cc1 (configuration not stated) do in these assays?
mHTT CaM bind: inactive; Pf apPOL block: inactive

What do the screens show for `CC(C)(C)c1ccc(S(=O)(=O)N=C2C=CC(=O)c3ccccc32)cc1`?
mHTT CaM bind: 94.0; Pf apPOL block: inactive

Results for Cc1cccc(N=CC=C2OC(C)(C)C(C)(C)O2)c1 ?
mHTT CaM bind: inactive; Pf apPOL block: inactive

What do the screens show for `N#Cc1c(SCC(=O)NC2CC2)sc2c(O)cc(=O)[nH]c12`?
mHTT CaM bind: inactive

How did CCOc1ccc(/C=C2/C(=O)ON=C2C)cc1Cl do in these assays?
mHTT CaM bind: 67; Pf apPOL block: inactive

How did COc1ccc(-c2cc(C(F)(F)F)n3nc(C(=O)N4CCCCCC4)cc3n2)cc1 do in these assays?
mHTT CaM bind: inactive; Pf apPOL block: inactive

Results for CCN(C(=O)c1noc2c1CCCC2)c1ccccc1 ?
mHTT CaM bind: inactive; Pf apPOL block: inactive

What do the screens show for `Cc1ccc(S(=O)(=O)N2CCSC2c2ccccc2Cl)c(C)c1` (configuration not stated)?
mHTT CaM bind: inactive; Pf apPOL block: inactive

What do the screens show for `COc1cc(C(CC(=O)N2CCCC2)c2c(OC)cc(OC)c3c(-c4ccccc4)cc(=O)oc23)cc(OC)c1OC` (configuration not stated)?
mHTT CaM bind: 52; Pf apPOL block: inactive

Results for Cc1cc(C(=O)N(C)c2ccc(-c3onc4c3CCC4)cc2)c(C)o1 ?
mHTT CaM bind: inactive; Pf apPOL block: inactive

What do the screens show for `Cc1ccc(C(N)=NC(=NS(=O)(=O)c2ccccc2)c2ccccc2)cc1`?
mHTT CaM bind: inactive; Pf apPOL block: inactive

How did CC(=O)NC1C(Oc2ccc(C(=O)C=Cc3ccco3)cc2)OC(COC(C)=O)C(OC(C)=O)C1OC(C)=O (configuration not stated) do in these assays?
mHTT CaM bind: inactive; Pf apPOL block: inactive

What do the screens show for `O=S(=O)(NCCSCc1ccc(Cl)c(Cl)c1)c1ccc2c(c1)OCCO2`?
mHTT CaM bind: 50.6; Pf apPOL block: inactive

Results for Cc1ccccc1C(=O)Nc1nnc(C2CC(=O)N(c3ccc(S(C)(=O)=O)cc3)C2)o1 (configuration not stated) ?
mHTT CaM bind: inactive; Pf apPOL block: inactive

Results for Cc1nc2c(C(=O)NCCc3ccc(Cl)cc3)cnn2c(C)c1Cc1ccc(F)cc1 ?
mHTT CaM bind: 80; Pf apPOL block: inactive

Results for CC(=O)N1c2ccccc2NC2=C(C(=O)CC(C)(C)C2)C1CC1CC=C(C)C1(C)C (configuration not stated) ?
mHTT CaM bind: inactive; Pf apPOL block: inactive

How did Nc1ccc2nc(Cc3nc4ccc(N)cc4[nH]3)[nH]c2c1 do in these assays?
mHTT CaM bind: 79; Pf apPOL block: inactive

How did Cc1oc(C(C)C)nc1C(=O)NCc1ccccc1C(F)(F)F do in these assays?
mHTT CaM bind: inactive; Pf apPOL block: inactive

How did Cc1ccc(N2CCC(NS(=O)(=O)c3cccc(F)c3)C2=O)cc1 (configuration not stated) do in these assays?
mHTT CaM bind: inactive; Pf apPOL block: inactive

How did CC(=O)c1ccc(NS(=O)(=O)c2ccc3[nH]c4c(c3c2)CCCC4)cc1 do in these assays?
mHTT CaM bind: 63.4; Pf apPOL block: inactive

How did Cc1ccc(N=Cc2c(C)c(Cl)c(C)c([N+](=O)[O-])c2O)c(O)c1 do in these assays?
mHTT CaM bind: inactive; Pf apPOL block: inactive

Results for O=C(Nc1ccc(S(=O)(=O)Nc2ccc(F)cc2)cc1)C1CC1 ?
mHTT CaM bind: inactive; Pf apPOL block: inactive

What do the screens show for `CCC1CCCCN1C(=O)CS(=O)(=O)c1cn(Cc2cccc(F)c2)c2ccccc12` (configuration not stated)?
mHTT CaM bind: inactive; Pf apPOL block: inactive

How did Cc1ccc(NC2=CC(=NS(=O)(=O)c3ccc(F)cc3)c3ccccc3C2=O)cc1 do in these assays?
mHTT CaM bind: 88; Pf apPOL block: inactive

How did CC(=O)NS(=O)(=O)c1ccc(NC(=O)c2ccc(Cl)cc2Cl)cc1 do in these assays?
mHTT CaM bind: inactive; Pf apPOL block: inactive

What do the screens show for `Cc1ccnc(N2CCCC(C(=O)NCCCN3CCCc4ccccc43)C2)n1` (configuration not stated)?
mHTT CaM bind: 52; Pf apPOL block: inactive

What do the screens show for `Cc1nc2scc(C)n2c(=O)c1NC(=O)CCc1ccccc1`?
mHTT CaM bind: inactive; Pf apPOL block: inactive

What do the screens show for `CCc1ccc(C(=O)N2CCC(n3c(-c4ccco4)nc4cccnc43)C2)cc1` (configuration not stated)?
mHTT CaM bind: 75.6; Pf apPOL block: inactive
